{
  "source": "PubChem BioAssay AID504905",
  "about": "(The Scripps Research Institute Molecular Screening Center, 2011)",
  "note": "The list shows a part of the results. Unmarked numbers belong to inactive results. Active and inactive are the calls of the source. Rule as the data show it: active = activation above about 17%; inactive = the rest.",
  "data": [
    {"molecular_target": "5-hydroxytryptamine receptor 5A (Homo sapiens) (UniProt P47898)", "sequence (P47898 whole entry, looked up)": "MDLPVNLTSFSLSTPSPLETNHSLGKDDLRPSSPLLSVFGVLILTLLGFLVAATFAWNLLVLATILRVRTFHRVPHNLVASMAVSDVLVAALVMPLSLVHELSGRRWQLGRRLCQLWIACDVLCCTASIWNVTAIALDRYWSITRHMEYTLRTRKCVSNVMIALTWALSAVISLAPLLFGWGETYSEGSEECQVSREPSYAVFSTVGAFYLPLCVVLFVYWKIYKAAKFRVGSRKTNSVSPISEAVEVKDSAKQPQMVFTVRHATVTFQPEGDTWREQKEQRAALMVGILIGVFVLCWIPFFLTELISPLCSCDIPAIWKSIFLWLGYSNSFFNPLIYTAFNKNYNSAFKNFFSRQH", "assay": "HTR5A agonists in cells, counter-screen for OPRM1-OPRD1 heterodimer agonist project, cell-based, luminescence (AID 504905);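 also: 0% = vehicle-treated cells and 100% = reference agonist response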", "conditions": "HTR5A agonist counterscreen, at 9.3 µM, hits give high values", "values": [
      {"molecule": "COc1ccccc1C(CNC(=O)c1ccc(C)c(S(=O)(=O)N2CCCCC2)c1)N(C)C", "note": "(stereo unspecified)", "activation": "0.79%"},
      {"molecule": "CN(C)C(CNC(=O)c1ccc(S(=O)(=O)NCc2ccco2)cc1)c1ccccc1", "note": "(stereo unspecified)", "activation": "4.56%"},
      {"molecule": "CN1C(CC(=O)Nc2ccc(Br)cc2)c2ccccc2CC1(C)C", "note": "(stereo unspecified)", "activation": "5.83%"},
      {"molecule": "CN(C)C(CNC(=O)c1cc2ccccc2o1)c1ccccc1", "note": "(stereo unspecified)", "activation": "46.9% (active)"},
      {"molecule": "COc1ccc(C2Nc3ccccc3C(=O)N2c2ccc(F)cc2)cc1Cn1nnc2ccccc21", "note": "(stereo unspecified)", "activation": "2.9%"},
      {"molecule": "COCCCNc1nc2c(-c3cccc(C)c3)nnn2c2ccc(Cl)cc12", "activation": "8.68%"},
      {"molecule": "COc1cc(C(=O)OC(C)C(=O)NCC2CCCCC2)cc(NC(=O)c2ccco2)c1OC", "note": "(stereo unspecified)", "activation": "-2.12%"},
      {"molecule": "CCNS(=O)(=O)c1ccc(NC(=O)Nc2cccc(OC)c2)cc1", "activation": "3.27%"},
      {"molecule": "Clc1ccc(COn2c(-c3ccc(Cl)cc3Cl)nc3ncccc32)cc1", "activation": "0.23%"},
      {"molecule": "O=C(Nc1ccc(OC(F)(F)F)cc1)c1ccc2c(c1)no[n+]2[O-]", "activation": "1.96%"},
      {"molecule": "Cc1cc(C)cc(C(=O)N(CCc2ccccc2)C2=CC3CCC(C2)N3C)c1", "note": "(stereo unspecified)", "activation": "-1.9%"},
      {"molecule": "CN1CCN(c2ccc([N+](=O)[O-])c(Sc3nc4ccccc4[nH]3)c2)CC1", "activation": "-0.05%"},
      {"molecule": "COc1cc(/C=N/NC(=O)Nc2ccccc2)ccc1OCCOc1ccccc1C", "activation": "10.4%"},
      {"molecule": "Cc1ccc(O)c(NC(=S)NC(=O)COc2ccc(Br)cc2)c1", "activation": "0.97%"},
      {"molecule": "Cc1ccc(CN(C(=O)c2sc3ccccc3c2Cl)C2CCS(=O)(=O)C2)cc1", "note": "(stereo unspecified)", "activation": "1.71%"},
      {"molecule": "N#CC(C(=O)c1ccc(S(=O)(=O)N2CCCCCC2)cc1)c1nc2ccccc2[nH]1", "note": "(stereo unspecified)", "activation": "5.09%"},
      {"molecule": "CCc1ccc(C(CNc2nc(C(F)(F)F)nc3ccccc23)N(C)C)cc1", "note": "(stereo unspecified)", "activation": "-2.05%"},
      {"molecule": "CCOC(=O)c1c(C)[nH]c2c1-c1ccccc1C(=O)C2=O", "activation": "9.05%"},
      {"molecule": "Cc1ccc(CNC(=O)CC(NC(=O)c2ccccc2)c2ccccc2)cc1", "note": "(stereo unspecified)", "activation": "-9.71%"},
      {"molecule": "C=C(C)COc1ccc(-c2n[nH]c(C)c2-c2ccccc2)c(O)c1", "activation": "5.34%"},
      {"molecule": "O=C(NC1=CC(=O)c2ccccc2C1=O)c1ccccc1", "activation": "3.59%"}
    ]}
  ]
}
